LDHA block = qHTS assay for inhibitors of human lactate dehydrogenase; L-lactate dehydrogenase A chain (Homo sapiens), P00338; purified LDHA, NADH/diaphorase-resazurin fluorescence; hits give low values; activity change, % (values are at about 110 or 230 µM); 0.15% of 480,000 active; AID 1347041, 2019; in the data active = activity change below about -30%;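 also: plate controls were DMSO wells for no effect and wells without enzyme for full effect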
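Enzyme activity of human lactate dehydrogenase 5 (2 nM; 0.06 mM NADH, 0.2 mM pyruvate, 5 min, RT) is measured via a resazurin/diaphorase fluorescence readout of residual NADH.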
D2 PAM-1 = Beta-Arrestin HTS for Positive Allosteric Modulators of the Human D2 Dopamine Receptor: Potentiators | D(2) dopamine receptor (Homo sapiens), P14416 | DiscoveRx D2 beta-arrestin cells, luminescence, 90 min; 100% = 57 uM dopamine signal | potentiation, % (test concentration not listed) | 0.23% of 360,000 active; in the data active = potentiation above about 50%
Target sequence (P14416 whole entry, looked up): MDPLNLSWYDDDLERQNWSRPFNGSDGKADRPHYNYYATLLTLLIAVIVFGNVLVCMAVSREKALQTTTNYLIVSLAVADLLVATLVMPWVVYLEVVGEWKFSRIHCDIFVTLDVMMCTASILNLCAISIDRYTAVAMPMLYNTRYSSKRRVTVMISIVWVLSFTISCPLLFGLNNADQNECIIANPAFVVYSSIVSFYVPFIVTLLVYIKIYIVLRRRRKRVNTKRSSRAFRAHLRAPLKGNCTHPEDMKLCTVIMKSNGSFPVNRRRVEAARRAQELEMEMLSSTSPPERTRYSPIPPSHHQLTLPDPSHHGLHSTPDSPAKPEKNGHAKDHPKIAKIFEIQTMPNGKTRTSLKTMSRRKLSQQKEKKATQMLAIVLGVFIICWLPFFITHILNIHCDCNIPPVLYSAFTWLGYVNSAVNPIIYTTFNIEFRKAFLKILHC
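D2 cells co-treated with compound plus 50 nM dopamine (EC20) for 90 min at 37 deg C to detect potentiation. Beta-arrestin recruitment was read as enzyme-fragment luminescence after 1 h at ambient temperature. Full response was set by 57 uM dopamine.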
D2 ag-1 = Beta-Arrestin HTS for Positive Allosteric Modulators of the Human D2 Dopamine Receptor: Agonists | DiscoveRx PathHunter D2 beta-arrestin, luminescence, 90 min; 100% = 57 uM dopamine signal | activation, % (concentration not given with the values) | 0.084% of 360,000 active; in the data active = activation above about 40%
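Agonist mode: compounds alone added to overnight-plated D2 PathHunter cells for 90 min at 37 C, with 57 uM final dopamine (EC100) defining full response. Beta-arrestin recruitment detected by chemiluminescent reagent, read after 1 h at ambient temperature.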
D2 PAM-2 = HTS Assay for Positive Allosteric Modulators of the Human D2 Dopamine Receptor: Primary Screen for Potentiators. potentiation, % at 10 µM. HEK293 T-REx D2, calcium flux, EC20 dopamine potentiation. 0.34% of 340,000 active. D(2) dopamine receptor (Homo sapiens), P14416;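 active = potentiation over 3 SD above the plate norm, cut at about 30% in these data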; also: 0% is about no effect
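Primary screen. Calcium kinetics in induced HEK293 T-REx D2 cells: compound pre-addition 180 s, EC20 dopamine, 180 s more.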
D2 ag-2 = HTS Assay for Allosteric Agonists of the Human D2 Dopamine Receptor: Primary Screen for Agonists | activation, % at 2 µM | AID 485358, 2010 | HEK293 T-REx D2 cells, calcium flux agonist mode | D(2) dopamine receptor (Homo sapiens), P14416 | 0.53% of 340,000 active;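 active = activation over 3 SD above normal in the single-dose calcium agonist read, cut at about 30% in these data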; also: 0% is about no effect
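Agonism scored from kinetic calcium signal (1 read/sec, 180 s) following compound pin transfer, after a 10 s baseline. Cells: HEK293 Trex line expressing inducible D2 receptor coupled to calcium, dye-loaded after overnight culture at 30 C.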
D2 antagonist = HTS Assay for Allosteric Antagonists of the Human D2 Dopamine Receptor: Primary Screen for Antagonists | D(2) dopamine receptor (Homo sapiens), P14416 | HEK293 TREx D2 cells, calcium flux, dopamine EC80 | 2% of 340,000 active | AID 485344, 2010 | inhibition, % at 10 µM; in the data active = inhibition above about 30%; inactive = below that, where a call was filed; also: 0% is about no effect
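Inhibition of EC80 dopamine-driven calcium flux, recorded kinetically, defines activity here; cells are a tetracycline-induced HEK293 T-REx line expressing force-coupled D2.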
Active calls of the source: *; u = inconclusive; x = not tested or not shown; ! = not active in a repeat. Rows were chosen to be rich in hits. Some 2.1% of all compounds tested hit in one or more screens of this group.

SMILES	LDHA block	D2 PAM-1	D2 ag-1	D2 PAM-2	D2 ag-2	D2 antagonist
CC1CN(C)C(C)CC1OC(=O)C(c1ccccc1)c1ccccc1 (stereo not given)	0	-17	-5	x	x	x
Cc1cc(C)c(NC(=O)C2CCCN(S(=O)(=O)c3c(C)noc3/C=C/N(C)C)C2)c(C)c1 (stereo not given)	-5	-3	-2	-1	0	33*
COc1ccc(CC(=O)OCC(=O)Nc2ccc3[nH]c(=O)[nH]c3c2)cc1	-1	u	-2	2	0	5
CCCN1CCC(=O)N(CCSc2ccccc2)CC1	-9	-52	2	2	0	-39
Brc1ccc(C2Nc3cccc4cccc(c34)N2)cc1	2	7	u	x	x	x
CCCn1c(SCC(=O)NCc2ccco2)nnc1C(C)C	-1	1	-2	-7	0	47*
N#C/C(=C\c1ccco1)C(=O)NC1CCCC1	7	x	x	x	x	x
Cc1ccc(C)c(SCC(=O)Nc2cc(S(=O)(=O)N3CCOCC3)ccc2C)c1	-7	-2	-5	-5	0	53*
CCCS(=O)(=O)N1CCC(C(=O)N2CCC(Cc3ccccc3)CC2)CC1	-4	-8	-4	7	1	-8
CC(=O)Nc1ccc(C)cc1NC(C)=O	2	6	-3	-5	-1	35*
O=C(CC(c1ccccc1)c1cc(Br)ccc1O)NCCN1CCOCC1 (stereo not given)	-2	-32	-2	8	-3	77*
Cc1ccc(NC(=O)CN2CCCCCC2)cc1Br	-9	-7	0	-31	4	42*
CC(Sc1cc(C(=O)NC2CC2)c2ccccc2n1)C(=O)N1CCOCC1 (stereo not given)	4	x	x	x	x	x
COCCN1Cc2cccc(C(=O)Nc3ccc(C(=O)OC)cc3)c2C1=O	4	x	x	2	0	x
O=C1c2ccccc2C(=O)N1CCc1nc2ccccc2c(=O)n1Cc1ccco1	-4	4	-3	1	1	40*
O=C1CC(=O)N(Cc2ccco2)C(=S)N1	-36*	-10	-5	5	2	11
COc1ccc(S(=O)(=O)N2CCC(N3CCCCC3)CC2)cc1	-7	-17	-4	-5	0	-11
COc1ccccc1CN1C[C@@H]2C[C@@H](C3=Cc4cc(Cl)ccc4OC3)N3CCC[C@@]23C1=O	2	-2	-1	6	1	31*
N#CCCN(C1CCCCC1)S(=O)(=O)c1cccc2nsnc12	-4	0	0	0	-4	-1
Cc1ccc(-c2cc(C(=O)NCC(C)C)c3ccccc3n2)o1	1	x	x	x	x	x
COc1ccc(C(CNC(=O)c2ccc3c(c2)OCCO3)N(C)C)cc1 (stereo not given)	-8	-15	-1	x	2	45*
C/C=C/C(=O)OCC(=O)Nc1ccccc1Br	-5	1	-19	-5	0	47*
CC(C)CCNC(=O)NC(=O)CCl	4	x	x	x	x	x
COc1ccc(-c2noc(N3CCC(C(=O)NCc4ccccc4Cl)CC3)n2)cc1	-5	-3	-2	14	1	48*
O=C(Nc1ccc2c(c1)C(=O)NC2=O)c1ccc(S(=O)(=O)N2CCCC2)cc1	-8	0	0	-15	0	31*
SMILES	LDHA block	D2 PAM-1	D2 ag-1	D2 PAM-2	D2 ag-2	D2 antagonist
Cn1c(=O)c2c(nc(NCc3ccco3)n2C/C=C/c2ccccc2)n(C)c1=O	3	64*	12	10	-1	-4
COc1ccc(N2CCC(CNC(=O)Nc3cccc(OC)c3)C2)cc1 (stereo not given)	14	-5	-3	-1	0	57*
Cc1oc2cc(OCC(=O)Nc3ccc(F)cc3F)ccc2c(=O)c1Oc1ccccc1	0	x	x	x	x	x
CCOc1ccc(CN(C)CC(O)COCc2ccc(OC)cc2)cc1OC (stereo not given)	6	x	x	x	x	x
O=C(CCc1ncc(-c2ccc(Cl)cc2Cl)o1)NCC1CCCO1 (stereo not given)	11	x	x	x	x	x
CC(C)(CO)Nc1nc(N2CCCC2)nc(N2CCCC2)n1	-2	-23	-3	-7	0	47*
O=c1cc(-c2ccccc2Cl)oc2cccc(O)c12	-4	-12	-2	-7	-1	6
CN1CCN(c2oc(-c3ccc(C(C)(C)C)cc3)nc2C#N)CC1	5	x	x	x	x	x
C=CCn1c(SCC(=O)Nc2ccc(O)cc2)nc2sc(CC)cc2c1=O	-11	-2	2	3	-1	31*
CS(=O)(=O)c1ccccc1-c1nnc(-c2ccc(Cl)cc2)o1	-7	-4	0	-2	0	19
C#CCOC(=O)CCC(=O)O	-1	x	x	x	x	x
O=C(N1CCCCCC1)N1CCN(S(=O)(=O)c2ccccc2)CC1	-12	-2	1	3	1	15
CCOC(=O)C1CCCN(S(=O)(=O)c2ccc(S(N)(=O)=O)cc2)C1 (stereo not given)	-12	0	5	51*	1	-11
CCN(CCO)C(=S)Nc1cc(S(=O)(=O)N(C)C)ccc1C	-2	-11	-3	-24	2	51*
Cc1ccc(S(=O)(=O)N(C)C)cc1NC(=S)Nc1ccc2cn[nH]c2c1	9	-14	-4	-12	-2	43*
Brc1ccc(-c2noc(-c3ccc4c(c3)OCO4)n2)o1	11	x	x	x	x	x
Cc1ccc2occ(C(=O)c3ccco3)c(=O)c2c1	9	-2	-1	2	-1	39*
O=C(c1ccco1)N1CCN(c2c([N+](=O)[O-])nn(-c3ccc(Cl)cc3)[n+]2[O-])CC1	5	22	3	4	1	12
Cc1ccccc1-c1noc(-c2ccc(O)cc2)n1	-2	13	3	-9	0	46*
CN(CC(=O)N1CC=C(c2ccccc2)CC1)S(=O)(=O)c1ccc2c(c1)c(=O)n(C)c(=O)n2C	5	-19	4	4	-1	31*
N#CCCN(C(=S)Nc1ccc(SC(F)F)cc1)c1ccccc1	3	x	x	x	x	x
O=C(CN1CCN(c2ccccn2)CC1)NCCc1ccccc1	-3	-4	5	-6	5	-7
